The results in this text go back to article PMC7862700, “An all-to-all approach to the identification of sequence-specific readers for epigenetic DNA modifications on cytosine”.

What all share (test): DAPPL (digital affinity profiling via proximity ligation, sequencing); 10 mM Tris-HCl pH 7.5, 50 mM NaCl, 1 mM DTT, 4% glycerol, room temperature, 30 min; GST-TFs on glutathione beads, 16-mer random dsDNA library, 0.1% formaldehyde crosslink after washing; high values mean tight binding
Details in all cases: protein: recombinant; tags: N-terminal GST; dsDNA, one strand shown

Experiment [1] has as its target T1, ELK1 (Homo sapiens, UniProt P19419 1-428).
T1 sequence: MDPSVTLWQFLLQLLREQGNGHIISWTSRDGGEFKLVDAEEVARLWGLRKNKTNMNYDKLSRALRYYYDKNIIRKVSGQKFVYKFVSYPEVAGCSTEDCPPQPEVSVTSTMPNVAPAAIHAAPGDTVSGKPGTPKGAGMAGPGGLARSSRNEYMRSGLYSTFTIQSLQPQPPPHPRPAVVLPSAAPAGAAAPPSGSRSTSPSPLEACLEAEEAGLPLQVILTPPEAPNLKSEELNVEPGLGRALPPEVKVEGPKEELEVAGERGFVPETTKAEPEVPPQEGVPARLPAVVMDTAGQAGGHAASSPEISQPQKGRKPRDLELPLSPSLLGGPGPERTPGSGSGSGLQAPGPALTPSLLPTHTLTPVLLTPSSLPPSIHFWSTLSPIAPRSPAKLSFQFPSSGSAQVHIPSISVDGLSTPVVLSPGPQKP
The procedure, abridged: (§1)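 A tag-only sample was pooled with DNA-barcoded human transcription factors that had been expressed in yeast as GST fusions and captured on glutathione beads. The pools were incubated for 30 min at room temperature with 200 nmole of a random double-stranded 16-mer DNA library in Tris/NaCl/DTT/glycerol buffer, then washed, crosslinked with 0.1% formaldehyde, proximity-ligated (BsaI/T4 ligase, 1 h, 37 °C), PCR-amplified and sequenced on an Illumina NextSeq500. Binding signal is each hexamer's read frequency for a factor divided by its frequency for the tag-only sample.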

In experiment [2] the target is T2, GABPA (Homo sapiens, UniProt Q06546 1-454).
T2 sequence: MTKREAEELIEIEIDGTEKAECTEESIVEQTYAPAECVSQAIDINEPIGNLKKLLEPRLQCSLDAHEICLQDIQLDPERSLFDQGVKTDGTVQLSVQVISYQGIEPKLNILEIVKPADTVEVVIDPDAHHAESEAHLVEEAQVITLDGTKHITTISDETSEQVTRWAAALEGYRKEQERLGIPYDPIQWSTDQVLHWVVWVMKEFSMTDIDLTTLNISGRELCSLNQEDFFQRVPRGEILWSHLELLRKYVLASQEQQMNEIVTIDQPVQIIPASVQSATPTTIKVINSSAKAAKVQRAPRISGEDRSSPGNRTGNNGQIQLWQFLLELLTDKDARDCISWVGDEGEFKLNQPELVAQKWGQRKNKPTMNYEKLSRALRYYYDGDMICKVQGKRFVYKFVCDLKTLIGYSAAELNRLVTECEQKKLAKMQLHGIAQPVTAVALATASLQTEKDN
The procedure, abridged: as §1

For experiment [3], the target named is T3, ERG (Homo sapiens, UniProt P11308 1-479).
T3 sequence: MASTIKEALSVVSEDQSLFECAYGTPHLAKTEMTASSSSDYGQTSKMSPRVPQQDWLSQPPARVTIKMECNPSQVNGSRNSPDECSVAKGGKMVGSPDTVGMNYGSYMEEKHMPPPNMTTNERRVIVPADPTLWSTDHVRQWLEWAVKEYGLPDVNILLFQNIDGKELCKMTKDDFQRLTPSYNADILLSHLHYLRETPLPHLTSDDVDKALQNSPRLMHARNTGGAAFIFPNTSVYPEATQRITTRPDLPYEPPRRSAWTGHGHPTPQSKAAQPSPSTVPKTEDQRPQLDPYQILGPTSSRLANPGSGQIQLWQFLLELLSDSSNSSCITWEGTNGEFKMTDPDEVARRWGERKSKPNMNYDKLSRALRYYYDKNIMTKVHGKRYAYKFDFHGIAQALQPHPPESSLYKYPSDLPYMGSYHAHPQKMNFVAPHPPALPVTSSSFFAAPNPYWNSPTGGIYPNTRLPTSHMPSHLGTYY
The procedure, abridged:
as §1

For experiment [4], the target named is SPIB (Homo sapiens, UniProt Q01892 1-262). The procedure, abridged: as §1
Experiment [5] addresses T4, SPIC (Homo sapiens, UniProt Q8N5J4 1-248).
T4 sequence: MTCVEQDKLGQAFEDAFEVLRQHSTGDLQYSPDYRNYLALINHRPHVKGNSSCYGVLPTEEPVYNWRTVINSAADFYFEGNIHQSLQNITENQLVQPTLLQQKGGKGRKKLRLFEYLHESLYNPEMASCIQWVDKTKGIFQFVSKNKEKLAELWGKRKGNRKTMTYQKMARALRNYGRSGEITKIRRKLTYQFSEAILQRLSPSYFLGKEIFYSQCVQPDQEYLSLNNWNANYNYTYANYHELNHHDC
A digest of the protocol:
as §1

For experiment [6], the target named is ELF4 (Homo sapiens, UniProt Q99607 1-663). A digest of the protocol: as §1
For experiment [7], the target named is ETV1 (Homo sapiens, UniProt P50549 1-477). The procedure, abridged:
as §1

Experiment [8] has as its target T5, ETV3L (Homo sapiens, UniProt Q6ZN32 1-361).
T5 sequence: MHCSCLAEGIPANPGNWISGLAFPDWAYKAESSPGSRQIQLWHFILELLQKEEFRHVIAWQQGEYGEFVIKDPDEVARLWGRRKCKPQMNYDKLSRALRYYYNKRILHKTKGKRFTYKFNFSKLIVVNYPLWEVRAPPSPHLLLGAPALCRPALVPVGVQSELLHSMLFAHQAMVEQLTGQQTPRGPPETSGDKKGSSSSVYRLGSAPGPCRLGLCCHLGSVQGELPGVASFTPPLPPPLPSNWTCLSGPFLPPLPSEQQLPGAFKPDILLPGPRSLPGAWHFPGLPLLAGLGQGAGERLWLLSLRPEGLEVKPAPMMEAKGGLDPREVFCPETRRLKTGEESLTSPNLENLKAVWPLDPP
A digest of the protocol: as §1

Experiment [9] addresses T6, ETS2 (Homo sapiens, UniProt P15036 1-469).
T6 sequence: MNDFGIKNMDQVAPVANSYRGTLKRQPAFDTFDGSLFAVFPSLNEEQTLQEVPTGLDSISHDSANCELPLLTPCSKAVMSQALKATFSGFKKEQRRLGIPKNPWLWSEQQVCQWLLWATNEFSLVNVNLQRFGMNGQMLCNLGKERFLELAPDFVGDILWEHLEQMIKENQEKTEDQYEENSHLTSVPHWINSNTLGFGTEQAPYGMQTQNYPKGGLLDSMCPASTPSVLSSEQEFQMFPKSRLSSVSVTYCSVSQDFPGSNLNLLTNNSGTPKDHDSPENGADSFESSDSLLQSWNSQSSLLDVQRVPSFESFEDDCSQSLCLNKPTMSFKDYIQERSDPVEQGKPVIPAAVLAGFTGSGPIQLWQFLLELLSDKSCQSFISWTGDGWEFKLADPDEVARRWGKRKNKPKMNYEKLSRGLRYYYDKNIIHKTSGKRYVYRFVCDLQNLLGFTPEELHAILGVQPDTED
The procedure, abridged:
as §1

In experiment [10] the target is T7, SPDEF (Homo sapiens, UniProt O95238 1-335).
T7 sequence: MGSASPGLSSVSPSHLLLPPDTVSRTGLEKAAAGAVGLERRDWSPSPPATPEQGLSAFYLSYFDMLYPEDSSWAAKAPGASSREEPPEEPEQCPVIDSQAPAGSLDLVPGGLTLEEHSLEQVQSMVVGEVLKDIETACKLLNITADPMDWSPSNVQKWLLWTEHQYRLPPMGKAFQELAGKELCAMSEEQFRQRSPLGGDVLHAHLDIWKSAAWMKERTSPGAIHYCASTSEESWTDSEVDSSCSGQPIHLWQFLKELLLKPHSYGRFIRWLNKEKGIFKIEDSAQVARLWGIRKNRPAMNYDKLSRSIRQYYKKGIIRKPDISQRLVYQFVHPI
The procedure, abridged: as §1

Experiment [11] addresses T8, ETV7 (Homo sapiens, UniProt Q9Y603 1-341).
T8 sequence: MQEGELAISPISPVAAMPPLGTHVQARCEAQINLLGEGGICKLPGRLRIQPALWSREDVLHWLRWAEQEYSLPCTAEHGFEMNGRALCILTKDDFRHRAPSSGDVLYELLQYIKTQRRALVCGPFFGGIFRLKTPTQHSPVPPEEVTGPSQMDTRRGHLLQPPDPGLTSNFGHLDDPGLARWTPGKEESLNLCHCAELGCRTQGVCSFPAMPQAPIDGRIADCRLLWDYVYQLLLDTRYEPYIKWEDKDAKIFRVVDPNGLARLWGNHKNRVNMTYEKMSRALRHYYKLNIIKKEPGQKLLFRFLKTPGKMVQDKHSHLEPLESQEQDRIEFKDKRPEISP
The procedure, abridged:
as §1

Experiment [12] concerns the target T9, ETV3 (Homo sapiens, UniProt P41162-2 1-143).
T9 sequence: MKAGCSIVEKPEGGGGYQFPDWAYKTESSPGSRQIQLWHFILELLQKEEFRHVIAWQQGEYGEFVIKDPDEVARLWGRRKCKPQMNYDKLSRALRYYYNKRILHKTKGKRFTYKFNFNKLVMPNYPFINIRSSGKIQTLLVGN
The procedure, abridged:
as §1

ETV1, sequence (P50549 whole entry): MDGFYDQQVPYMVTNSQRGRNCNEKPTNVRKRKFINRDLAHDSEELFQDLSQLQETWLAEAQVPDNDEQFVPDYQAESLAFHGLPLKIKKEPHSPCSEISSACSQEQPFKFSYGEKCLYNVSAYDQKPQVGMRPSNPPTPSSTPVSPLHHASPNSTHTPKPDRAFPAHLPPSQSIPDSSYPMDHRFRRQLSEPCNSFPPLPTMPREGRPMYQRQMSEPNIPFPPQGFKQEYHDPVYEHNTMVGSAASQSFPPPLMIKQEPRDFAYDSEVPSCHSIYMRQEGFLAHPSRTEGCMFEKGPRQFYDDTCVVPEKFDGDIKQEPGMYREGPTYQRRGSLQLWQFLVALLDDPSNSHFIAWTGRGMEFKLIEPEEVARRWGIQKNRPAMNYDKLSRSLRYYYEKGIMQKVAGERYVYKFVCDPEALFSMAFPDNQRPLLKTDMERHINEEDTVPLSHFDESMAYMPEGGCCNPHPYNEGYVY
ELF4, sequence (Q99607 whole entry): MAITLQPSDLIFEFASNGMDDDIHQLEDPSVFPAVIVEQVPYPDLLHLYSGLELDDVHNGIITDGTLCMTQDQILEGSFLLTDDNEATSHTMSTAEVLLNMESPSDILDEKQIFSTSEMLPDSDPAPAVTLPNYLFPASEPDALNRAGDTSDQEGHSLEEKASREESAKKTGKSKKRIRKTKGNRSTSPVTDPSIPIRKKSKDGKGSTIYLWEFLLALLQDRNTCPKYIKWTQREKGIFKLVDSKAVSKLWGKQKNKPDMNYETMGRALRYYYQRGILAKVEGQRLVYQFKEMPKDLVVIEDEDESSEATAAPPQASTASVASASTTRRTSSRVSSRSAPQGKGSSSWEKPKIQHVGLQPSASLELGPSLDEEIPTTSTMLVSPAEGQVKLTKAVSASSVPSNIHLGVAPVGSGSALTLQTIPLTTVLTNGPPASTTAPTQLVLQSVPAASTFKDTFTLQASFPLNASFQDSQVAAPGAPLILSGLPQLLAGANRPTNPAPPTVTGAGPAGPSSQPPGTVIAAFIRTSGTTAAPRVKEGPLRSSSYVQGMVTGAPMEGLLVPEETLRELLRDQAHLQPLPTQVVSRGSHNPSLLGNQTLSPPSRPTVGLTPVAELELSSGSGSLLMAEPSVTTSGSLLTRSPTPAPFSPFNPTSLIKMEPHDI
SPIB, sequence (Q01892 whole entry): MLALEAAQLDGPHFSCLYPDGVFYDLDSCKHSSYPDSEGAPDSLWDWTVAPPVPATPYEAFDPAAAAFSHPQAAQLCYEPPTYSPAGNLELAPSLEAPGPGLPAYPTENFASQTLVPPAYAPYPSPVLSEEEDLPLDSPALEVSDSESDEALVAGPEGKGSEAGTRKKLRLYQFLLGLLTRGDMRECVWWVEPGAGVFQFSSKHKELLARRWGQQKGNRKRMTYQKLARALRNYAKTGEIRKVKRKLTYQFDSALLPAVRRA

As to GGATCT, the binding signal is 1.07 fold enrichment (6-mer frequency, TF over GST control) in [1]; 1.02 fold enrichment (6-mer frequency, TF over GST control) in experiment [2]; 1.01 fold enrichment (6-mer frequency, TF over GST control) in [3]; 1.02 fold enrichment (6-mer frequency, TF over GST control) in experiment [4]; 1.01 fold enrichment (6-mer frequency, TF over GST control) in experiment [5]; 1.02 fold enrichment (6-mer frequency, TF over GST control) in experiment [6]. Moreover, the binding signal is 1.03 fold enrichment (6-mer frequency, TF over GST control) in [7]; 1.06 fold enrichment (6-mer frequency, TF over GST control) in [8]; 1 fold enrichment (6-mer frequency, TF over GST control) in experiment [9]; 1.54 fold enrichment (6-mer frequency, TF over GST control) in experiment [10]; 1.07 fold enrichment (6-mer frequency, TF over GST control) in experiment [11]; 1.08 fold enrichment (6-mer frequency, TF over GST control) in [12].
